This is an account of results in PubChem BioAssay (Tox21).

“And” between values parts separate entries of the source, which are not always exact repeats. Equal values may be shown once. Records with an inconclusive call do not appear. Unmarked numbers belong to inactive results. The source made the active and inactive calls. The call rests on the fitted dose curve; in most records, active means well fitted curve in the direction sought with a large enough effect in the repeat runs; inconclusive means weak or mixed curves; inactive means no such curve, though single readings can be large; an effect the other way counts as inactive or inconclusive.

Experiment [1] deals with Nuclear receptor subfamily 1 group I member 2 (Rattus norvegicus) (UniProt Q9R1A7). In words: Rat pregnane X receptor (rPXR) activation by small molecules, qHTS assay (AID 1346983). Further: on the % scale 0 is the no-effect control and ±100 the full control effect; nearly all actives have a fitted effect of over 20% in size. As to conditions: rPXR luciferase reporter cells, One-Glo luminescence, 24 h; max activation: hits give high values. Put shortly:
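Cell-based rPXR activation assay: rPXR cells, 2,000 per well, rested 5hr at 37 C, then exposed to compounds in DMSO for 24 hr at 37 C. Luciferase activity read by One-Glo luminescence after 30 min at room temperature.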

In experiment [2] the target is Nuclear receptor subfamily 1 group I member 2 (Homo sapiens) (UniProt O75469). In words: Human pregnane X receptor (PXR) activation by small molecules, qHTS assay (AID 1346985). Further: on the % scale 0 is the no-effect control and ±100 the full control effect; nearly all actives have a fitted effect of over 40% in size. Put shortly:
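DPX-2 cells (HepG2 co-transfected with a PXR response element and a CYP3A4-promoter luciferase construct) were seeded at 2,000 per well, rested 5 hr at 37C, then exposed to DMSO-dissolved compounds for 24 hr. Activation was read as luciferase luminescence.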

Experiment [3] shares this target. In words: CYP3A4 induction through human pregnane X receptor (PXR) by small molecules, qHTS assay (AID 1346984). Further: on the % scale 0 is the no-effect control and ±100 the full control effect; nearly all actives have a fitted effect of over 40% in size. The method, boiled down: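 Steps: seed DPX-2 cells, 5 hr at 37C; pin-transfer compounds; 24 hr at 37C; add Luciferin-IPA (3uM final), 3 hr at 37C; add One-Glo, 30 min RT; read luminescence.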
In experiment [4] the target is Cytochrome P450 2D6 (Homo sapiens) (UniProt P10635). The experiment is described as follows: Cytochrome P450 Family 2 Subfamily D Member 6 (CYP2D6) small molecule antagonists: luciferase reporter qHTS assay (AID 1671196). Further: nearly all actives have a fitted effect of over 50% in size. Further: potency means the concentration at half of the fitted maximal effect. Put shortly:
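P450-Glo format: CYP2D6 converts a proluciferin substrate to luciferin in an NADPH-driven reaction lasting 1 h at room temperature. Light output, proportional to CYP2D6 activity, reflects interference by test chemicals.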

Experiment [5] concerns the target Cytochrome P450 2C19 (Homo sapiens) (UniProt P33261). In words: Cytochrome P450 Family 2 Subfamily C Member 19 (CYP2C19) small molecule antagonists: luciferase reporter qHTS assay (AID 1671197). Further: nearly all actives have a fitted effect of over 65% in size. Further: potency means the concentration at half of the fitted maximal effect. Put shortly:
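Light output is proportional to CYP2C19 activity: proluciferin substrate is converted to luciferin, then detected by a luciferin detection reagent that also stops the 1 h, 37C NADPH-driven reaction. Ketoconazole serves as positive control.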

For experiment [6], the target named is Cytochrome P450 2C9 (Homo sapiens) (UniProt P11712). The experiment is described as follows: Cytochrome P450 Family 2 Subfamily C Member 9 (CYP2C9) small molecule antagonists: luciferase reporter qHTS assay (AID 1671198). Further: potency means the concentration at half of the fitted maximal effect; nearly all actives have a fitted effect of over 50% in size. The method, boiled down:
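P450-Glo proluciferin substrate with CYP2C9 enzyme; 10 min RT preincubation, then NADPH regeneration 1 h at 37C; luciferin detection reagent 20 min RT, luminescence in relative luminescence units.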

For experiment [7], the target named is Cytochrome P450 1A2 (Homo sapiens) (UniProt P05177). The experiment is described as follows: Cytochrome P450 Family 1 Subfamily A Member 2 (CYP1A2) small molecule antagonists: luciferase reporter qHTS assay (AID 1671199). Further: potency means the concentration at half of the fitted maximal effect; nearly all actives have a fitted effect of over 50% in size. The method, boiled down:
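Inhibition of CYP1A2 conversion of proluciferin to luciferin, detected by luminescence. Reaction run 1 h at room temperature with NADPH regeneration after brief compound preincubation.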

The target in experiment [8] is Voltage-gated inwardly rectifying potassium channel KCNH2 (Homo sapiens) (UniProt Q12809). In words: Human Ether-a-go-go-Related Gene (hERG) channel small molecule antagonists: fluorescence cell-based qHTS assay (AID 1671200). Further: nearly all actives have a fitted effect of over 50% in size. Further: potency means the concentration at half of the fitted maximal effect. The method, boiled down:
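Read-out: thallium influx as a surrogate for potassium, tracked as fluorescence (480 nm ex/540 nm em) every second for 2 min after Stimulus Buffer addition in dye-loaded hERG-U2OS cells.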

Experiment [9] concerns the target Cytochrome P450 3A4 (Homo sapiens) (UniProt P08684). The experiment is described as follows: Cytochrome P450 Family 3 Subfamily A Member 4 (CYP3A4) small molecule antagonists: luciferase reporter qHTS assay (AID 1671201). Further: nearly all actives have a fitted effect of over 50% in size. Further: potency means the concentration at half of the fitted maximal effect. The method, boiled down:
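Luminescent readout (RLU) proportional to CYP3A4 activity, from luciferin generated off a proluciferin substrate. Enzyme–substrate mix plus compound 10 min at room temp, NADPH regeneration 1 h, detection reagent 20 min.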

Chain of Nuclear receptor subfamily 1 group I member 2 (Rattus norvegicus) (Q9R1A7 whole entry, looked up): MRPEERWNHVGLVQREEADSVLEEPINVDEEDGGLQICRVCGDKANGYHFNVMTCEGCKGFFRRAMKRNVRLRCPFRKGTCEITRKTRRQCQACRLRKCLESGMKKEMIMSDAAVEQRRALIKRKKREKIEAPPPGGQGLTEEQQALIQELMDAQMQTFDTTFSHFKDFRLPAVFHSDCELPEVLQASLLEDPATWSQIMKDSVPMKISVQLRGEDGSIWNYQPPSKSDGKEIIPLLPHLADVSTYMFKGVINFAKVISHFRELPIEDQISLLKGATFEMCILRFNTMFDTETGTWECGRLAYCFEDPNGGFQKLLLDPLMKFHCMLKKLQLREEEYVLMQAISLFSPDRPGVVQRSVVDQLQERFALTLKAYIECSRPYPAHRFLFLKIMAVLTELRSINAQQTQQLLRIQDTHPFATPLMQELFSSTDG
Chain of Cytochrome P450 2C19 (Homo sapiens) (P33261 whole entry, looked up): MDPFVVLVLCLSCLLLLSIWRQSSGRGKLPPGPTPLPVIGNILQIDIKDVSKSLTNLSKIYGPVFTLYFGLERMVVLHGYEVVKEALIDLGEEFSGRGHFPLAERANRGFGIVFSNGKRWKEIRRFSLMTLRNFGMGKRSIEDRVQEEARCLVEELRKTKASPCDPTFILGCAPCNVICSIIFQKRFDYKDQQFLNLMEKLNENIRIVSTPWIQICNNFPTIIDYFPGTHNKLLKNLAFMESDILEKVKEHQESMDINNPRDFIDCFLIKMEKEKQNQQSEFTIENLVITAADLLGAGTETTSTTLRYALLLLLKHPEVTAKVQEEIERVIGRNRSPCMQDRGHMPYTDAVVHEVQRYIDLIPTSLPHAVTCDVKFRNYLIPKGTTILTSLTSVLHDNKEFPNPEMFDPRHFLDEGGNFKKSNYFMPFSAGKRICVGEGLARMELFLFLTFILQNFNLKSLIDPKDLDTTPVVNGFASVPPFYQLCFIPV
Chain of Cytochrome P450 3A4 (Homo sapiens) (P08684 whole entry, looked up): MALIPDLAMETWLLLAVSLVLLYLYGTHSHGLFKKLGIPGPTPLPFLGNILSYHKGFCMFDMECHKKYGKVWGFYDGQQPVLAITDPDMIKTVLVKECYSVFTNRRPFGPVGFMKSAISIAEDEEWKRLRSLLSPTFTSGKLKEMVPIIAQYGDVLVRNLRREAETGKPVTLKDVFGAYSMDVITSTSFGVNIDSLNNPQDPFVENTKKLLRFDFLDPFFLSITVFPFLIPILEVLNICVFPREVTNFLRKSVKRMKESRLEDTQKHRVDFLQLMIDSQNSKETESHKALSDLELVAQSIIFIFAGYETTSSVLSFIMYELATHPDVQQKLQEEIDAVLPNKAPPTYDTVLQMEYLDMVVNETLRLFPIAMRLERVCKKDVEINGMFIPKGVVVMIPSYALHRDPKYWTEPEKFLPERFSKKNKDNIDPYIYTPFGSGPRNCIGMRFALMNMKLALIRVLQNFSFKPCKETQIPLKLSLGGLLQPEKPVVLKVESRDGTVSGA
Chain of Cytochrome P450 2D6 (Homo sapiens) (P10635 whole entry, looked up): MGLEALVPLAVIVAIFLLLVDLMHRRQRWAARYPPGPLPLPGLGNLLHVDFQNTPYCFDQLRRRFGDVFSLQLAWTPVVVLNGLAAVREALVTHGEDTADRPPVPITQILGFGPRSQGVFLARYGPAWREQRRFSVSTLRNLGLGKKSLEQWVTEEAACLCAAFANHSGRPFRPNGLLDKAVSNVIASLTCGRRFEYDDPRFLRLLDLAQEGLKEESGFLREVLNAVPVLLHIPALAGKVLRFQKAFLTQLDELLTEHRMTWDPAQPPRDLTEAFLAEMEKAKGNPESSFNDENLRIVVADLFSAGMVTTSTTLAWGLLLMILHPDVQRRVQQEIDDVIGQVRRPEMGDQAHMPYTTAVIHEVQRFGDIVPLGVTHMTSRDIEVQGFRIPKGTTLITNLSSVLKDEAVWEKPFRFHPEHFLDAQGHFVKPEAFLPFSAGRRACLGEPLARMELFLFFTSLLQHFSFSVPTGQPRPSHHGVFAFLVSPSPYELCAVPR
Chain of Cytochrome P450 2C9 (Homo sapiens) (P11712 whole entry, looked up): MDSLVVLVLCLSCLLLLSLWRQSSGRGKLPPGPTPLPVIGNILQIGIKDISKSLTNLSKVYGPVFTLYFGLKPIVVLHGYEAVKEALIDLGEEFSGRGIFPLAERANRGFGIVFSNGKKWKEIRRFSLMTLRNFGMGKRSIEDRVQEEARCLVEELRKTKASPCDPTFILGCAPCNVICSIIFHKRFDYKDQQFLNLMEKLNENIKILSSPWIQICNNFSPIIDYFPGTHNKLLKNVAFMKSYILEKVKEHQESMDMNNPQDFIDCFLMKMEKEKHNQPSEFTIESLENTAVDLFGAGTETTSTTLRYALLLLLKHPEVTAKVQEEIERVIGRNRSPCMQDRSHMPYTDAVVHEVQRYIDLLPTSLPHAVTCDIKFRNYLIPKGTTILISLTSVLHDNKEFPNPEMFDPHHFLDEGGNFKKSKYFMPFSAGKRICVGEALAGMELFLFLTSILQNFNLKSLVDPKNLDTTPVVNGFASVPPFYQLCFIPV
Chain of Voltage-gated inwardly rectifying potassium channel KCNH2 (Homo sapiens) (Q12809 whole entry, looked up): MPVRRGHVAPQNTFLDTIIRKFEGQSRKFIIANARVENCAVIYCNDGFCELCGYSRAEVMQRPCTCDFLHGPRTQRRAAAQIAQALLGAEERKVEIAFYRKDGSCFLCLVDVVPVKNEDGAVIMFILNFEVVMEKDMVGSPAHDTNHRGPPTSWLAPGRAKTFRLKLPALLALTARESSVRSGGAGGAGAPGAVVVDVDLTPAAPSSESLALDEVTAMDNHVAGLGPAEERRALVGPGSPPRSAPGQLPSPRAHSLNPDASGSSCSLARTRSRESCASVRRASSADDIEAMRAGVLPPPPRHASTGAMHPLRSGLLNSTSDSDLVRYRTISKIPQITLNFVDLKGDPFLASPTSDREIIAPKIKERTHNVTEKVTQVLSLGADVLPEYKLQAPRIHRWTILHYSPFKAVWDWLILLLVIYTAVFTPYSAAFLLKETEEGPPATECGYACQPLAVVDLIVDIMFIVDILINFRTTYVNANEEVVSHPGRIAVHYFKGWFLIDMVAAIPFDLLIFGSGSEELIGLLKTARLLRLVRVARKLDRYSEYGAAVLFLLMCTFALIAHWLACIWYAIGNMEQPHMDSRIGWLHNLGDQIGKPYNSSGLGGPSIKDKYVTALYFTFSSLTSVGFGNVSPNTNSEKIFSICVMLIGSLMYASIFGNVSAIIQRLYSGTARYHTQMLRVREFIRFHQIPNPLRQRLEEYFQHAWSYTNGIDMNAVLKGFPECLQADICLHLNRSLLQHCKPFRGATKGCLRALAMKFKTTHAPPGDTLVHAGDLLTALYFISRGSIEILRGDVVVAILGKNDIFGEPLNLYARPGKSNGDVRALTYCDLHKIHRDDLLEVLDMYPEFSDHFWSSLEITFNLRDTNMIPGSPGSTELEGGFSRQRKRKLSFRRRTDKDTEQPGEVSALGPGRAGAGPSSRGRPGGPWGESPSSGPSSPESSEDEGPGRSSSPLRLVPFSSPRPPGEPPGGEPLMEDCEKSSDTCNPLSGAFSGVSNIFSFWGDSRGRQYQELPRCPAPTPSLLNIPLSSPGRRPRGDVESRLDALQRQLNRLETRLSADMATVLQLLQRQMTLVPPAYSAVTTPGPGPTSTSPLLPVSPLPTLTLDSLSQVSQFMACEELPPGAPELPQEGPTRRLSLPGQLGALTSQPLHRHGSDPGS
Chain of Cytochrome P450 1A2 (Homo sapiens) (P05177 whole entry, looked up): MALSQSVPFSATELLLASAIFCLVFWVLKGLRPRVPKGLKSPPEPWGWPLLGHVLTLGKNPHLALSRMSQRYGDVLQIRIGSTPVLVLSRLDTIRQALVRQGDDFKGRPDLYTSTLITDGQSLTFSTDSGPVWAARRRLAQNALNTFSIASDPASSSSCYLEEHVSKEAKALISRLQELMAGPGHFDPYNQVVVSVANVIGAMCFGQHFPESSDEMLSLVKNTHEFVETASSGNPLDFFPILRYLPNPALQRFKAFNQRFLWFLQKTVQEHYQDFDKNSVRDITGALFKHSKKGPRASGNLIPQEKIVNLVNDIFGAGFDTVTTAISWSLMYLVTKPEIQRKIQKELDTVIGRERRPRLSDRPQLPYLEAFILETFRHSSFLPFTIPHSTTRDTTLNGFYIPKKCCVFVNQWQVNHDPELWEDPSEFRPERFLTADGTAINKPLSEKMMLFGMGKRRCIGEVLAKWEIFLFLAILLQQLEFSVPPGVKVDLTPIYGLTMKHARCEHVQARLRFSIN

As to `CC1(C)S[C@@H]2[C@H](NC(=O)[C@@H](NC(=O)N3CCNC3=O)c3ccccc3)C(=O)N2[C@H]1C(=O)O`, the max activation in experiment [1] is -1.76%. Moreover, the Potency result in experiment [2] was “inactive”.

`CCCCCN=C(N)N/N=C/c1c[nH]c2ccc(OC)cc12`: in [1], the max activation is -0.704%. For the same molecule, the Potency result in experiment [3], in experiment [4], in [5] and in [9] was “inactive” in each case. In addition, the figures for the Potency in experiment [6], in [7] and in experiment [8] were 38.9 µM (active), 4.9 µM (active) and 10.7 µM (active), respectively.

With `CC1(C)C[C@@H]1C(=O)N/C(=C\CCCCSC[C@H](N)C(=O)O)C(=O)O`, the max activation in experiment [1] is -4.56% and -1.17%. The Potency result in experiment [3] and in experiment [2] was “inactive” throughout.

For `C[N+]1(CCCCC[N+]2(C)CCCC2)CCCC1`, the max activation in experiment [1] was -2.61%. The Potency entry in experiment [3] and in [2] was “inactive” throughout.

Consider `CO/N=C(\C(=O)N[C@@H]1C(=O)N2C(C(=O)O)=C(CSc3nc(C)c(CC(=O)O)s3)CS[C@H]12)c1csc(N)n1`, for which the max activation in [1] was -4.17%. Besides, the Potency result in experiment [2] is “inactive”.

In the case of `CC(=O)NC[C@H]1CN(c2ccc(N3CCOCC3)c(F)c2)C(=O)O1`, in [1], the max activation was -2.66%. In addition, the Potency result in experiment [3] and in experiment [2] was “inactive” each time.

`CO[C@H]1C[C@H](O[C@H]2[C@H](C)[C@@H](O[C@@H]3O[C@H](C)C[C@H](N(C)C)[C@H]3O)[C@@H](C)C[C@]3(CO3)C(=O)[C@H](C)[C@@H](O)[C@@H](C)[C@@H](C)OC(=O)[C@@H]2C)O[C@@H](C)[C@@H]1O`: the max activation in experiment [1] was 3.2%. Further, the Potency result in experiment [3] and in experiment [2] was “inactive” throughout.

Regarding `O=P(O)(O)OP(=O)(O)OP(=O)(O)O`, the max activation in experiment [1] is -6.54%. Besides, the Potency result in [3] and in [2] was “inactive” in each case.

In the case of `O=C(CCN1CCC(c2ccccc2)C1)c1ccc2c(c1)OCCO2` (stereo not drawn), the max activation in experiment [1] is -4.55%. The Potency entry in experiment [3], in experiment [2] and in experiment [9] was “inactive” in each case. In [4], the Potency is 2.19 µM (active).

Regarding `NC(N)=NCc1cccc(I)c1`, the max activation in [1] was -16.9%. Also, the Potency entry in [3] and in experiment [2] was “inactive” each time.

Regarding `CCCCCCCCCCCC[n+]1ccc2ccccc2c1`, the max activation in experiment [1] is -19.3%. Moreover, the Potency result in experiment [3] and in experiment [2] was “inactive” in each case.

Consider `O=[N+]([O-])c1ccc(O)c2ncccc12`, for which the max activation in [1] is -6.55%. The Potency entry in [3], in experiment [4], in [5] and in experiment [8] was “inactive” in each case. Besides, the Potency in experiment [6] was 38.9 µM (active).

Turning to `CN1C(C(=O)Nc2ccccn2)C(=O)c2sc(Cl)cc2S1(=O)=O` (stereo not drawn), the max activation in experiment [1] was -4.75%. In addition, the Potency entry in experiment [3] and in experiment [2] was “inactive” each time.

Turning to `CC(C)C[C@H](NC(=O)[C@@H](COC(C)(C)C)NC(=O)[C@H](Cc1ccc(O)cc1)NC(=O)[C@H](CO)NC(=O)[C@H](Cc1c[nH]c2ccccc12)NC(=O)[C@H](Cc1cnc[nH]1)NC(=O)[C@@H]1CCC(=O)N1)C(=O)N[C@@H](CCCN=C(N)N)C(=O)N1CCC[C@H]1C(=O)NNC(N)=O`, the max activation in experiment [1] is -1.54%. Moreover, the Potency entry in [2] is “inactive”.

Regarding `O=C(O)[C@@H]1C[C@H](CP(=O)(O)O)CCN1`, in [1], the max activation is -5.85%. In addition, the Potency result in experiment [3] and in experiment [2] was “inactive” in each case.

With `CC1(C)CCC(NC(=O)[C@@H](N)CCC(=O)O)CC1`, the max activation in [1] was -2.85%. For the same molecule, the Potency result in experiment [3] and in experiment [2] was “inactive” each time.

For `CCN(CC)C(=O)[C@]1(c2ccccc2)C[C@@H]1CN`, the max activation in experiment [1] is -2.63%. Besides, in experiment [2], the Potency entry is “inactive”.

As to `O=C(O)[C@H]1CN(C/C=C/P(=O)(O)O)CCN1`, the max activation in experiment [1] is -2.14%. Moreover, the Potency entry in experiment [3] and in experiment [2] was “inactive” in each case.

With `O=C[C@H](O)[C@@H](O)[C@@H](O)[C@H](O)CO`, the max activation in experiment [1] was -2.08%. Also, the Potency entry in experiment [3] and in experiment [2] was “inactive” throughout.

As to `NCC1CCC(C(=O)O)CC1` (stereo not drawn), the max activation in experiment [1] was -1.27%. Also, the Potency entry in experiment [2] was “inactive”.

In the case of `CC(C)C[C@@H](NC(=O)[C@@H](O)[C@H](N)Cc1ccccc1)C(=O)O`, the max activation in [1] was -7.87%. The Potency result in experiment [3] and in experiment [2] was “inactive” each time.

As to `CNC(=O)C[C@@H](N)C(=O)N[C@@H](C(=O)N[C@@H]1C(=O)N2[C@@H]1SC(C)(C)[C@@H]2C(=O)O)c1ccc(O)cc1`, the max activation in [1] was -2.18%. Further, the Potency result in [3] and in experiment [2] was “inactive” in each case.

With `COc1cc(/C=C/C(=O)CC(=O)/C=C/c2ccc(O)c(OC)c2)ccc1O`, the max activation in experiment [1] is 8.99%. Also, the Potency entry in experiment [3] and in experiment [2] was “inactive” throughout. Also, the Potency in [4] is 35.8 µM (active); in experiment [5] it was 10.1 µM (active); in experiment [7], 31.9 µM (active); in experiment [9] it was 10.1 µM (active).

On to `O=S(=O)(O)CC(S)CS` (stereo not drawn), for which the max activation in experiment [1] is -6.49%. The Potency result in [3] and in experiment [2] was “inactive” in each case.

Take `C=C1C(=C/C=C2\CCC[C@]3(C)[C@@H]([C@H](C)CCCC(C)C)CC[C@@H]23)C[C@@H](O)C[C@@H]1O`: in [1], the max activation was -2.56%. Also, the Potency result in [2] was “inactive”.

Turning to `N=C(N)c1ccc(/C=C/c2ccc(C(=N)N)cc2O)cc1`, the max activation in [1] was -1.55%. In addition, in [2], the Potency result is “inactive”.

Regarding `CC(C)=CCC/C(C)=C/CC/C(C)=C/CC/C=C(\C)CC/C=C(\C)CCC=C(C)C`, the max activation in [1] was -2.04%. Further, the Potency result in [3] and in experiment [2] was “inactive” each time.
